Screen size: about 2,100 compounds; about 760 (36%) were called active. Not all results are given here. Unmarked numbers belong to inactive results.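 How the source made its calls: active means thallium-flux fluorescence traces judged by eye to show enhanced or reduced glutamate response, manual score 1 or -1, so both directions (some results past the limit were not filed as active); inactive means the rest, including fluorescent or raised-baseline compounds.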

This assay can be described thus: non-GIRK thallium flux modulation in mGlu8 cells, confirmation, counter-screen for GIRK activator project, cell-based, HEK-293 rmGlu8, no GIRK (AID 623868).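 Further: extra codes mark interference with 3 for fluorescent and 4 for baseline rise.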 The following applies: thallium flux fluorescence, at 10 µM, actives lie on both sides, codes: 1 enhancer, -1 blocker, 0 none, thallium stimulus containing EC20 glutamate.
On to `Cc1cccc(/C=c2\s/c(=C\C(=O)C(C)(C)C)[nH]c2=O)c1`, for which the manual score was 0.

Turning to `O=C(Oc1ccccc1C(=S)N1CCCCC1)c1cc([N+](=O)[O-])cc([N+](=O)[O-])c1`, the manual score was 0.

As for `O=C(NN=C(Cc1ccccc1)Cc1ccccc1)c1ccc(F)cc1`, the manual score was 0.

Regarding `O=C(Cc1ccccc1)Nc1nc(=O)c2ccccc2s1`, the manual score was 1 (active).

In the case of `Cn1c(NCc2cccc(Br)c2)nc2ccccc21`, the manual score is 0.

As to `CCCn1cc(NC(=O)c2cc(-c3ccccc3)on2)cn1`, the manual score is 1 (active).

For `CCOC(=O)Cc1csc(NC(=O)Nc2ccccc2)n1`, the manual score was 0.

In the case of `O=[n+]1c2c(n([O-])c3cc(F)c(N4CCCC4)cc31)CCCC2`, the manual score is 3.

On to `O=C(NN=C1c2ccccc2-c2ccccc21)c1ccccc1Br`, for which the manual score is 1 (active).

Regarding `CCOC(=O)c1c(NC(=O)CSc2nnc(Cc3csc(N)n3)n2C)sc(C)c1C`, the manual score was -1 (active).

`CNC(=S)N/N=C(\C)c1ccc(Cl)s1`: the manual score is 1 (active).

Turning to `Cc1ccc(C(=O)NNC(=S)Nc2cccc3ccccc23)s1`, the manual score is 1 (active).

For `CCc1ccc2nc(NC(=O)c3cc(C)on3)sc2c1`, the manual score was 1 (active).

With `O=C1N=C(c2ccccc2)S/C1=C\c1cccs1`, the manual score is 3.

In the case of `CCOc1ccc(N2C(=O)c3ccccc3C2O)cc1` (stereo unspecified), the manual score was 0.

Take `CCOC(=O)C(C)Sc1nc2c(cnn2-c2ccc(C)cc2)c(=O)[nH]1` (stereo unspecified): the manual score was 0.

`COC(=O)CSc1nc2ncccc2[nH]1`: the manual score was 0.

For the compound `CCN1CCN(CCCOc2ccc(-c3ccccc3)cc2)CC1`, the manual score was 0.

As for `COC(=O)c1ccccc1NC(=S)NC(=O)c1ccccc1`, the manual score was 1 (active).

Consider `CC(C)NC(=O)c1nc2ccccc2s1`, for which the manual score is 0.

In the case of `COC(=O)c1sc(NC(=S)NC(=O)c2cccc(C)c2)nc1C`, the manual score is 1 (active).

As to `C/C(CC(=O)NC(C)C)=N\NC(=O)COc1cc(C)c(Br)cc1Br`, the manual score was 0.

With `O=C(NC(=S)N1CCCc2ccccc21)c1ccc(Br)cc1`, the manual score was 1 (active).

Consider `Cc1ccc(C(=O)CC(=O)COc2ccc(Cl)cc2C)cc1`, for which the manual score is 1 (active).

Regarding `O=C(Nc1nnc(-c2ccc(Cl)cc2)o1)c1ccc(N2C(=O)CCC2=O)cc1`, the manual score was 1 (active).

Take `COc1cc(C(=O)NC2CC3CCCC(C2)N3CC(=O)Nc2ccccc2)cc(OC)c1OC` (stereo unspecified): the manual score is -1 (active).

Regarding `CCOC(=O)c1c(C)c(C(=O)N2CCc3ccccc3C2)c(C)n1CC`, the manual score is 0.

Regarding `S=C1Nc2cc(Cl)ccc2Sc2ccccc21`, the manual score was 1 (active).

Turning to `Cn1cccc1/C=N/n1c(-c2ccc(C(C)(C)C)cc2)n[nH]c1=S`, the manual score is 0.

In the case of `COc1ccc(N2CCCn3c2nc2c3c(=O)n(Cc3ccccc3F)c(=O)n2C)c(OC)c1`, the manual score was -1 (active).

Take `COc1cc(NC(=O)CSCc2cnn(-c3ccccc3)c2-n2cccc2)cc(OC)c1`: the manual score was 0.

As to `Cc1ccc(C)c(OCC(=O)Nc2nc3ccc([N+](=O)[O-])cc3s2)c1C`, the manual score is 0.

In the case of `COc1ccc(Br)cc1CNC(=O)Nc1cccs1`, the manual score was 0.

In the case of `O=C(COc1c(Br)cc(Br)c2cccnc12)N1CCc2ccccc2C1`, the manual score is 1 (active).

On to `CN(Cc1ccccc1)C(=S)NC(=O)c1ccc(-c2ccccc2)cc1`, for which the manual score was 1 (active).

Turning to `CCOc1ccc(-c2nc(-c3ccncc3)no2)cc1OCC`, the manual score is 0.

Regarding `CCn1nc(C(=O)OCC(=O)N2CCc3ccccc32)c2ccccc2c1=O`, the manual score is -1 (active).

For `CCOC(=O)N1CCC(NC(=O)c2cnn3c2NC(c2ccco2)CC3C(F)(F)F)CC1` (stereo unspecified), the manual score was 0.

Consider `CC12CN(Cc3ccccc3)CC(C)(CN(Cc3ccccc3)C1)C2=NO`, for which the manual score is 0.

In the case of `CC1=NN(C(N)=S)C(=O)C1N=Nc1ccc(C)cc1C` (stereo unspecified), the manual score was 1 (active).

Regarding `CC(C)CCn1c(S(=O)(=O)O)nc2ccccc21`, the manual score was 0.

For the compound `CCOC(=O)c1c(-c2ccc(C)o2)csc1NC(=S)NC(=O)c1cccs1`, the manual score is 0.

In the case of `CC(C)(C)S(=O)(=O)c1ccc(S(=O)(=O)C(C)(C)C)s1`, the manual score is 0.

On to `CCOC(=O)Cn1c(=N)n(CCOc2cccc(C)c2)c2ccccc21`, for which the manual score is 0.

On to `CCCn1c(=O)c2ccccc2n2c(SCC(=O)N3CCc4ccccc4C3)nnc12`, for which the manual score is -1 (active).

For `COc1ccc(C(=O)NC(=S)N(Cc2ccccc2)Cc2ccccc2)cc1`, the manual score was 1 (active).

In the case of `CN(C)c1nc2ccccc2c(N)c1-c1ccccc1`, the manual score is 0.

For `O=C1OCCC1Sc1nc2cc(Cl)ccc2n1Cc1ccccc1` (stereo unspecified), the manual score was 1 (active).

As to `Cc1cc(C(F)(F)F)c2c(=O)[nH]c(=O)n(Cc3ccccc3)c2n1`, the manual score was 0.

For the compound `COC(=O)Nc1nnc(Cc2ccc(Cl)cc2)s1`, the manual score is 0.

For the compound `C=C(C)CNC(=S)Nc1cccc2cnccc12`, the manual score is 0.

As for `Cc1cccc2c(=O)cc(C)n(CC(=O)N3CCCCC3)c12`, the manual score is -0.5.

Regarding `Cc1ccccc1Cn1cc(NC(=O)c2nc3ncccn3n2)cn1`, the manual score was 0.

As to `CCOn1c(=O)c(-c2cccs2)[n+]([O-])c2ccccc21`, the manual score was 3.

As for `COC(=O)c1ccccc1NC(=S)NC(=O)COc1ccccc1`, the manual score was 1 (active).

With `Cc1ccc(C)c(Nc2c([N+](=O)[O-])cc(C(=O)N3CC(=O)Nc4ccccc43)cc2[N+](=O)[O-])c1`, the manual score is 0.

In the case of `CCCCNc1c2c3c(cccc3n(C)c1=O)C(=O)c1ccccc1-2`, the manual score is 3.

With `COc1cc(CNc2ccc(N3CCCC3)cc2)ccc1OCc1ccccc1`, the manual score was 0.

For `COC(=O)C1=NN(C(=O)c2ccc(C)cc2)C(O)(c2ccc(Cl)cc2)C1` (stereo unspecified), the manual score was 1 (active).

As for `CCCCC(=O)Nc1ncc2c(n1)CC(C)(C)CC2=O`, the manual score is 0.

On to `Cc1ccc(CSc2ncnc3c2cnn3-c2ccc(C)cc2)cc1`, for which the manual score was 1 (active).

As for `Cc1cc(C(=O)CSc2n[nH]c(N)n2)c(C)n1-c1cc(F)ccc1F`, the manual score is 0.

As to `O=C(NC(=S)Nc1ccccc1)c1cc(-c2ccccc2)nc2ccccc12`, the manual score is 0.5.

Turning to `CCCn1c(SCc2nc3sc(C)c(C)c3c(=O)[nH]2)nc2ccccc2c1=O`, the manual score was 1 (active).

With `CC1(C)CC2CC(C)(CN2c2ncnc3ccccc23)C1` (stereo unspecified), the manual score is 0.

Regarding `O=c1[nH]c2ccc(Cl)cc2c(=O)n1Cc1ccco1`, the manual score is 0.

The values are drawn from PubChem BioAssay AID623868 (Vanderbilt High Throughput Screening Facility, 2012).
